# High-throughput results: PubChem BioAssay, several laboratories
# Most compounds without a hit are left out; they make up all but 3.1% or so of the library.
# CD11b adhes enh = increases human CD11b/CD18 adhesion to fibrinogen. K562 CD11b/CD18 adhesion to fibrinogen, ATPlite luminescence. actives 0.07% (n = 93,000). activation, % at 10 µM. P05107+P11215;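 active = 10 µM primary screen giving 50% or more activity, confirmed by 40% or more on retest at that dose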
# ERa coact pot = enhances coactivator binding to human estrogen receptor alpha. actives 1.3% (n = 86,000). coactivator binding (% of control), % at 25.6 µM. TR-FRET ERalpha-LBD/SRC-Cy5 coactivator binding, 2 h; 100 = basal binding, no effect; in the data active = activity above about 200%;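 note: binding measured in presence of low estradiol as agonist stimulus; 0% = peptide alone without receptor and 100% = receptor with peptide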
# Mac1 fbg inh = inhibitors of human CD11b/CD18 binding to fibrinogen; P05107+P11215; K562 CD11b/CD18 adhesion to fibrinogen, ATPlite luminescence; Mn2+ added to activate the integrin; inhibition, % at 10 µM; actives 0.54% (n = 93,000); AID 1497;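 active = primary inhibition of 50% or more at 10 µM, then 40% or more on retest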
# ERb SRC1 inh = blocks coactivator binding to human estrogen receptor beta. Q92731. inhibition, % at 25.6 µM. AID 633. actives 1.3% (n = 86,000). TR-FRET ER-beta LBD / SRC1-Cy5 peptide binding; receptor agonist-loaded with 1 µM estradiol;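 active = compounds whose percent inhibition of the receptor-coactivator binding signal exceeds about 50% in the single-dose screen, limit read from the data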;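 note: 0% = receptor plus peptide wells without compound and 100% = peptide-only wells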
# Target sequence (Q92731 whole entry, looked up, the tested form may be a part): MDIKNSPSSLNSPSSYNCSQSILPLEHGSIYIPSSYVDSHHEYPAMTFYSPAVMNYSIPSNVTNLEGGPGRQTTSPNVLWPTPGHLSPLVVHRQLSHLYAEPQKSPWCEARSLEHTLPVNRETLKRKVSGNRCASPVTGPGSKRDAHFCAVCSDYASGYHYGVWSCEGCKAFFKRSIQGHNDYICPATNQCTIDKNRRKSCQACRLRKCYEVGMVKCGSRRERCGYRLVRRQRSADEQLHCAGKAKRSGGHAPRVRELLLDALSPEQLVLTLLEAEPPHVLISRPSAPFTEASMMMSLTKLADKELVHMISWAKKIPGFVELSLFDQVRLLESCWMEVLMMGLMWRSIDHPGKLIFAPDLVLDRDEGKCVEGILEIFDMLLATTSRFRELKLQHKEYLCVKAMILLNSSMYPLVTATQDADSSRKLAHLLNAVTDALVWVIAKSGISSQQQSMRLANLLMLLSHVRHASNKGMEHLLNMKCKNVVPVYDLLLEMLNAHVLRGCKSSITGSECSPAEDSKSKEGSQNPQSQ
# ERa coact inh = blocks coactivator binding to human estrogen receptor alpha; TR-FRET ER-alpha LBD / SRC-1 peptide, estradiol-bound; inhibition, % at 25.6 µM; actives 1.7% (n = 86,000); in the data active = inhibition above about 50%;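 note: 0% = receptor plus peptide control and 100% = peptide only without receptor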
# * = called active by the depositor; x = no result shown; + = active, no number; [ ] = dose if it differs, or a comment.
SMILES,CD11b adhes enh,ERa coact pot,Mac1 fbg inh,ERb SRC1 inh,ERa coact inh
CCOC(=O)c1c(NC(=O)CSc2nnc(C)s2)sc2c1CCN(C)C2,-2,92,-5,48,85*[fluorescence artefact?]
Cc1cc(Cl)ccc1OCC(=O)NCCOc1nc(N2CCOCC2)nc(N2CCOCC2)n1,-2,x,-8,x,x
COc1ccc(-c2nc(C(N)=O)c3[nH]c(=O)n(-c4cccc(Cl)c4)c3n2)cc1OC,37,96,62,48,84*
CCCN1Cc2cccc(C(=O)Nc3ccc4c(c3)OCO4)c2C1=O,-2,79,-18,13,11
COc1ccc(OC)c2sc(NC(=O)C3=COCCO3)nc12,-2,106,-16,-7,-3
COc1cccc(-c2nc(-c3ccc(NC(=O)c4cccnc4)cc3)no2)c1,9,203*[fluorescence artefact?],-12,18,-4
O=C(CSc1nnc(-c2cccs2)n1-c1cccc(Cl)c1)c1cccc2c1OCCO2,-4,259*,-26,9,11
C=CCNC(=O)CC(=O)N/N=C/c1ccc(C(=O)OC)cc1,1,x,-8,x,x
C=CCn1c(SCC(=O)Nc2sccc2C(N)=O)nc2ccccc2c1=O,-1,75,-2,23,28
COc1cc(C(=O)Nc2ccc3c(c2)C(=O)N(CCC(=O)O)C3=O)cc(OC)c1OC,x,99,x,-14,-25
O=C(Nc1cccc(Cl)c1)Nc1ccc2c(c1)OCO2,12,112,-21,2,9
COc1ccc(NC(=O)CN(c2ccccc2)S(=O)(=O)N(C)C)cc1OC,10,69,-11,57*,63*[fluorescence artefact?]
Cc1[nH]n(-c2ccccc2)c(=O)c1/C=N/n1c(C)nc2ccccc2c1=O,x,101,x,-8,-6
O=C(CSCC(=O)OCC(=O)c1ccc(Br)cc1)Nc1cccc2ccccc12,-2,x,-4,x,x
CCOC(=O)CCCNC(=O)COC(=O)c1ccc(O)cc1,0,x,3,x,x
CCn1cc(-c2cc(C(F)(F)F)n3nc(C(=O)O)cc3n2)c(C)n1,0,23,-17,75*[fluorescence artefact?],64*[fluorescence artefact?]
O=C1C2C3C=CC(C3)C2C(=O)N1c1cccc2cccnc12 (centres undefined),0,65,-3,51*,40
COC(=O)/C(=C(/F)Sc1cc(C)c(O)c(C)c1)C(F)(F)F,-7,23,55*,29,41
COc1ccccc1OC1=NS(=O)(=O)c2ccccc21,-3,16,4,3,78*[fluorescence artefact?]
CC(=O)c1ccc(NC(=O)C(C)OC(=O)COc2ccc(C#N)cc2)cc1 (centres undefined),3,x,-8,x,x
Cc1noc(C)c1COc1ccc(C(=O)OCC(=O)NC23CC4CC(CC(C4)C2)C3)cc1,1,100,56*,-9,-12
Cc1c(C(=O)OCCOC(C)C)[nH]c2c1C(=O)CC(c1ccco1)C2 (centres undefined),-2,123,19,29,33
CCn1c(=O)c(C(=O)Nc2nc3ccccc3[nH]2)c(O)c2ccccc21,-8,x,96*,x,x
CCCSc1nc(SCC(=O)NCc2ccccc2)c2c3c(sc2n1)COC(C)(CC)C3 (centres undefined),x,298*[fluorescence artefact?],x,-2,-16
COCCn1c(=O)[nH]c(=O)c2c(C(F)(F)F)cc(-c3cccs3)nc21,-1,x,11,x,x
SMILES,CD11b adhes enh,ERa coact pot,Mac1 fbg inh,ERb SRC1 inh,ERa coact inh
Cc1cc(NC(=O)CN2CC3CC(C2)c2cccc(=O)n2C3)nc2c1c(=O)oc1ccccc12 (centres undefined),-5,47,8,58*,61*[fluorescence artefact?]
Cc1cccc(-c2nc(CN3CCCC(C(=O)NC4CCCCCC4)C3)c(C)o2)c1 (centres undefined),x,90,x,-7,-6
CCCSc1nc2c(cnn2-c2ccc(C)cc2)c(=O)[nH]1,11,298*[fluorescence artefact?],0,37,6
CCn1c(COc2ccccc2Cl)nnc1SCC(=O)Nc1ncccc1C,1,x,-10,x,x
COCCNS(=O)(=O)c1ccc(C2CNC(=O)C2)cc1 (centres undefined),-2,103,-12,-14,-2
O=[N+]([O-])c1ccc2nccn2c1,0,x,-1,x,x
COc1ccc([C@H]2[C@H](C(=O)C(C)(C)C)N3N=Cc4ccccc4C3[C@]23N=C(c2ccccc2)OC3=O)cc1 (some centres undefined),0,87,-3,-14,4
COc1cc(NC(=O)Cn2nc(C(F)(F)F)c3c2CCCC3)cc(OC)c1OC,0,116,26,5,8
COc1ccc(-c2cn[nH]c2-c2ccc(OCc3ccc([N+](=O)[O-])cc3)cc2O)cc1,-6,x,76,x,x
CCOC(=O)c1sc(=NC(=O)c2cc(OC)c(OC)c(OC)c2)n(C)c1C,x,208*,x,21,17
Fc1ccc(CSc2nnc(Cc3sc(-c4ccccc4)nc3-c3ccccc3)o2)cc1,-2,274*[fluorescence artefact?],-28,-9,-20
O=C(NCc1ccc(F)cc1)c1noc2c1CCCC2,-2,118,6,-11,-9
Cc1nc(-c2ccc(O)c(O)c2)cs1,-4,79,-27,59*,23
COc1ccc(OCC(=O)Nc2cc(-c3nn(C)c(=O)c4ccccc34)ccc2OC)cc1,0,677*[fluorescence artefact?],8,2,8
COc1ccc(N2CCN(Cc3cc(=O)oc4cc(-c5ccccc5)c(O)cc34)CC2)cc1,18,70,-5,43,64*[fluorescence artefact?]
Cc1ccc(-c2nc(CSCC(=O)N3CCN(c4ccccn4)CC3)c(C)o2)cc1,-14,126,88*,3,2
Nc1c(C(=O)c2ccc(Br)s2)oc2ccccc12,14,108,-9,7,-4
CCOc1ccc(Cn2nnc(C(=O)Nc3cc(C)cc(C)c3)c2N)cc1,0,153,2,-2,0
CCOc1ccc2noc3c2c1C(=O)c1ccccc1-3,4,x,0,x,x
COc1nc(N=C(N)N)nc2ccc(C)cc12,11,x,-24,x,x
Cc1ccc(CN(Cc2cc3cc(C)ccc3[nH]c2=O)C(=O)N2CCOCC2)cc1,-1,484*,-4,-6,0
Cc1ccc(S(=O)(=O)NCC(=O)N(CC(=O)NC2CCCCC2)CC2CCCO2)cc1 (centres undefined),2,120,0,-11,-1
CCOC(=O)c1sc(NC(=O)CSc2nc(C)cc(C)c2C#N)c(C#N)c1C,x,267*,x,21,36
O=S(=O)(c1ccc2oc(-c3ccncc3)nc2c1)c1ccc2oc(-c3ccncc3)nc2c1,x,237*[fluorescence artefact?],x,51*[fluorescence artefact?],10
O=C(N/N=C/c1ccc(-c2ccc(S(=O)(=O)Nc3ncccn3)cc2)o1)c1cc2ccccc2cc1O,53*,x,-11,x,x
SMILES,CD11b adhes enh,ERa coact pot,Mac1 fbg inh,ERb SRC1 inh,ERa coact inh
COc1ccc(C)c2sc(NC(=O)C3=COCCO3)nc12,3,104,4,-4,93*[fluorescence artefact?]
O=C(NCCCO)Nc1ccc2nc(-c3ccco3)c(-c3ccco3)nc2c1,-1,1,3,99*[fluorescence artefact?],97*[fluorescence artefact?]
COC(=O)Cn1c(=O)cnc2ccccc21,-5,103,-11,-1,5
COC(=O)c1ccc(O)c(Sc2cc(C(=O)OC)ccc2O)c1,-7,39,98*,-3,-7
Cc1cc(C)cc(OCC(=O)Nc2nonc2NC(=O)COc2cc(C)cc(C)c2)c1,106,38,-8,38,82*[fluorescence artefact?]
C=CCNC(=O)C1CC(=O)N(c2ccc(Br)cc2)C1 (centres undefined),1,100,1,95*[fluorescence artefact?],-4
